This is part of a sample that, as a whole, favours compounds with a hit. Of some 79,000 tested, about 15% had one in any assay. Activity calls are given as the source filed them. Rule as the data show it: active = growth inhibition above about 70%; inactive = the rest.
Assays:
[1] = NCI Yeast Anticancer Drug Screen. Data for the mec2-1 strain (AID 157); conditions: S. cerevisiae mec2-1 strain, active compounds read high
How it was run: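 Yeast mec2-1 mutant treated with compound. Readout: growth inhibition vs vehicle controls.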

[2] = NCI Yeast Anticancer Drug Screen. Data for the rad14 strain (AID 159);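 also: 0% = growth of vehicle-treated control cultures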; conditions: S. cerevisiae rad14 strain growth inhibition, active compounds read high
How it was run: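 A mutant yeast strain defective in DNA damage repair is treated with compound; inhibition of its growth is scored against untreated, vehicle-exposed cultures.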

[3] = NCI Yeast Anticancer Drug Screen. Data for the sgs1 mgt1 strain (AID 161);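 also: 0% = growth of cultures given vehicle only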; conditions: S. cerevisiae sgs1 mgt1 strain, active compounds read high
How it was run: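 Inhibition of yeast growth, normalised to vehicle-treated controls, is reported for a strain bearing genetic alterations in DNA damage repair.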

[4] = NCI Yeast Anticancer Drug Screen. Data for the CLN2oe strain (AID 163);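 also: 0% = growth of vehicle-only control cultures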; conditions: S. cerevisiae CLN2oe strain, active compounds read high
How it was run: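 Read-out: yeast growth inhibition, expressed relative to vehicle-only controls. The strain bears an engineered cell-cycle alteration.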

[5] = NCI Yeast Anticancer Drug Screen. Data for the cln2 rad14 strain (AID 165);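 also: 0% = growth equal to vehicle treated cultures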; conditions: S. cerevisiae cln2 rad14 strain, active compounds read high
How it was run: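 cln2 rad14 yeast strain; compound exposure; growth inhibition read vs vehicle controls.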

[6] = NCI Yeast Anticancer Drug Screen. Data for the bub3 strain (AID 167); conditions: S. cerevisiae bub3 mutant strain, active compounds read high
How it was run: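 Steps: expose the mutant yeast strain to compound; grow alongside vehicle-treated cultures; measure growth; express inhibition against the vehicle cultures.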

[7] = NCI Yeast Anticancer Drug Screen. Data for the wt2 strain (AID 169);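 also: 0% = growth of vehicle-treated yeast cultures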; conditions: S. cerevisiae wt2 strain growth inhibition, active compounds read high
How it was run: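 Read-out: growth inhibition versus vehicle-treated control cultures after compound exposure of the yeast strain.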

[8] = NCI Yeast Anticancer Drug Screen. Data for the mlh1 strain (AID 171);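 also: 0% = growth of vehicle-treated control cultures of the same strain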; conditions: S. cerevisiae mlh1 strain growth inhibition, active compounds read high
How it was run: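 Read-out: growth inhibition versus vehicle controls. Strain: engineered yeast with a defined DNA repair or cell cycle defect, compound-treated.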

[9] = NCI Yeast Anticancer Drug Screen. Data for the sgs1 strain (AID 173);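 also: 0% = growth of vehicle-only control cultures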; conditions: S. cerevisiae sgs1 mutant, active compounds read high
How it was run: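 Read-out: yeast growth inhibition relative to vehicle controls, following compound exposure of a strain with a defined DNA repair/cell cycle alteration.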

[10] = NCI Yeast Anticancer Drug Screen. Data for the mlh1 rad18 strain (AID 175); conditions: S. cerevisiae mlh1 rad18 strain growth inhibition, active compounds read high
How it was run: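 Yeast w/ defined DNA-repair lesions; compound exposure; growth vs vehicle controls → % inhibition.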

[11] = NCI Yeast Anticancer Drug Screen. Data for the rad18 strain (AID 177); conditions: S. cerevisiae rad18 mutant growth inhibition, active compounds read high
How it was run: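 Readout: growth inhibition vs vehicle controls. Cells: genetically altered yeast strain, DNA repair defect.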

[12] = NCI Yeast Anticancer Drug Screen. Data for the rad52 strain (AID 147);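 also: 0% = growth of vehicle-treated control cultures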; conditions: S. cerevisiae rad52 mutant growth inhibition, active compounds read high
How it was run: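 Read-out: growth inhibition versus vehicle-treated controls. Cells were a DNA repair-deficient yeast strain treated with compounds.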

[13] = NCI Yeast Anticancer Drug Screen. Data for the wt1 strain (AID 149);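 also: 0% = growth of vehicle-treated wt1 cultures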; conditions: S. cerevisiae wt1 strain (SPY 50644) growth inhibition, active compounds read high
How it was run: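 Compounds are added to wt1 yeast cultures. Growth is then measured. Inhibition is expressed relative to vehicle-treated controls.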

[14] = NCI Yeast Anticancer Drug Screen. Data for the rad50EPP+ strain (AID 151);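 also: 0% = growth of vehicle-treated control cultures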; conditions: S. cerevisiae rad50 mutant strain, active compounds read high
How it was run: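 Growth inhibition read against vehicle controls in rad50EPP+ yeast, a strain altered in DNA damage repair, after compound exposure.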

[15] = NCI Yeast Anticancer Drug Screen. Data for the mgt1 strain (AID 153); conditions: S. cerevisiae mgt1 mutant growth inhibition, active compounds read high
How it was run: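 mgt1 yeast grown with test compound; read-out is growth inhibition versus vehicle-treated cultures.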

[16] = NCI Yeast Anticancer Drug Screen. Data for the rad50 strain (AID 155);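 also: 0% = growth of vehicle-only cultures of the same strain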; conditions: S. cerevisiae rad50 strain growth inhibition, active compounds read high
How it was run: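 Inhibition values express reduced yeast growth in compound-treated cultures relative to vehicle-treated controls.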

[17] = at 5.0 µM (retest, dose inferred, filed as 0.5)
[18] = at 50.0 µM (retest, dose inferred, filed as 5.0)

Measured: growth inhibition

Clc1cccc(C(Nc2nncs2)Nc2nncs2)c1Cl
active: [2]; at 100.0 µM 71% | [6]; at 100.0 µM 77% | [9]; at 100.0 µM 86% | [11]; at 100.0 µM 87%
inactive: [1]; [17] 1% | [1]; at 11.0 µM 7% | [1]; at 33.0 µM 19% | [1]; [18] 29% | [1]; at 50.0 µM 20.7% | [1]; at 100.0 µM 51% | [2]; at 1.2 µM -2% | [2]; at 3.7 µM -2% | [2]; at 11.0 µM 2% | [2]; at 33.0 µM 19% | [3]; [17] 1% | [3]; [18] 50% | [3]; at 50.0 µM 66.5% | [4]; at 1.2 µM -1% | [4]; at 3.7 µM -2% | [4]; at 11.0 µM -1% | [4]; at 33.0 µM 9% | [4]; at 100.0 µM 34% | [5]; [17] -3% | [5]; [18] 25% | [5]; at 50.0 µM -2.6% | [6]; at 1.2 µM 0% | [6]; at 3.7 µM 0% | [6]; [17] -6% | [6]; at 11.0 µM 0% | [6]; at 33.0 µM 12% | [6]; [18] 14% | [6]; at 50.0 µM -20.6% | [7]; at 1.2 µM -2% | [7]; at 3.7 µM 8% | [7]; at 11.0 µM 1% | [7]; at 33.0 µM 19% | [7]; at 100.0 µM 54% | [8]; at 1.2 µM -1% | [8]; at 3.7 µM 0% | [8]; at 11.0 µM 3% | [8]; at 33.0 µM 16% | [8]; at 100.0 µM 49% | [9]; at 1.2 µM -1% | [9]; at 3.7 µM 3% | [9]; at 11.0 µM 16% | [9]; at 33.0 µM 51% | [10]; [17] 3% | [10]; [18] 57% | [10]; at 50.0 µM 55.3% | [11]; at 1.2 µM -4% | [11]; at 3.7 µM 6% | [11]; at 11.0 µM 14% | [11]; at 33.0 µM 42%

CCCCOC(=O)N[C@H]1CCc2cc(OC)c(OC)c(OC)c2-c2ccc(SC)c(=O)cc21
active: [12]; at 100.0 µM 77% | [15]; at 100.0 µM 77% | [16]; at 50.0 µM 82.5% | [16]; at 100.0 µM 81% | [1]; at 100.0 µM 81% | [2]; at 100.0 µM 84% | [3]; at 50.0 µM 82.5% | [4]; at 100.0 µM 79% | [6]; at 50.0 µM 77.8% | [6]; at 100.0 µM 81% | [7]; at 100.0 µM 86% | [8]; at 100.0 µM 90% | [9]; at 100.0 µM 89% | [10]; at 50.0 µM 92.9% | [11]; at 100.0 µM 80%
inactive: [12]; at 1.2 µM -2% | [12]; at 3.7 µM 1% | [12]; at 11.0 µM 6% | [12]; at 33.0 µM 36% | [13]; at 1.2 µM -2% | [13]; at 3.7 µM -3% | [13]; at 11.0 µM -4% | [13]; at 33.0 µM 3% | [13]; at 100.0 µM 55% | [14]; at 1.2 µM 1% | [14]; at 3.7 µM -1% | [14]; at 11.0 µM -4% | [14]; at 33.0 µM -6% | [14]; at 100.0 µM -11% | [15]; at 1.2 µM -5% | [15]; at 3.7 µM -3% | [15]; at 11.0 µM -1% | [15]; at 33.0 µM 49% | [16]; at 1.2 µM 1% | [16]; at 3.7 µM 6% | [16]; [17] -15% | [16]; at 11.0 µM 14% | [16]; at 33.0 µM 51% | [16]; [18] 52% | [1]; at 1.2 µM -6% | [1]; at 3.7 µM -3% | [1]; [17] -19% | [1]; at 11.0 µM -2% | [1]; at 33.0 µM 15% | [1]; [18] 48% | [1]; at 50.0 µM 53% | [2]; at 1.2 µM -1% | [2]; at 3.7 µM 2% | [2]; at 11.0 µM 7% | [2]; at 33.0 µM 49% | [3]; [17] 3% | [3]; [18] -13% | [4]; at 1.2 µM -2% | [4]; at 3.7 µM -5% | [4]; at 11.0 µM -1% | [4]; at 33.0 µM 30% | [5]; [17] -17% | [5]; [18] 60% | [5]; at 50.0 µM 58.3% | [6]; at 1.2 µM -9% | [6]; at 3.7 µM -8% | [6]; [17] 0% | [6]; at 11.0 µM -5% | [6]; at 33.0 µM 2% | [6]; [18] 55% | [7]; at 1.2 µM -2% | [7]; at 3.7 µM -3% | [7]; at 11.0 µM -1% | [7]; at 33.0 µM 29% | [8]; at 1.2 µM -4% | [8]; at 3.7 µM -3% | [8]; at 11.0 µM 2% | [8]; at 33.0 µM 27% | [9]; at 1.2 µM -3% | [9]; at 3.7 µM -5% | [9]; at 11.0 µM 2% | [9]; at 33.0 µM 38% | [10]; [17] -12% | [10]; [18] 47% | [11]; at 1.2 µM -1% | [11]; at 3.7 µM 0% | [11]; at 11.0 µM 7% | [11]; at 33.0 µM 26%

CC(=O)N/N=C/C(C)(C)C(C)(C)/C=N/NC(C)=O
active: [12]; at 100.0 µM 97% | [14]; at 100.0 µM 71% | [16]; at 100.0 µM 98% | [3]; [18] 78% | [3]; at 50.0 µM 70% | [7]; at 100.0 µM 88% | [8]; at 100.0 µM 91% | [9]; at 100.0 µM 98% | [10]; [18] 82% | [11]; at 33.0 µM 81% | [11]; at 100.0 µM 93%
inactive: [12]; at 1.2 µM -1% | [12]; at 3.7 µM -5% | [12]; at 11.0 µM -32% | [12]; at 33.0 µM 38% | [13]; at 1.2 µM -3% | [13]; at 3.7 µM -5% | [13]; at 11.0 µM 2% | [13]; at 33.0 µM 27% | [13]; at 100.0 µM 42% | [14]; at 1.2 µM -3% | [14]; at 3.7 µM 11% | [14]; at 11.0 µM 10% | [14]; at 33.0 µM 18% | [15]; at 1.2 µM 2% | [15]; at 3.7 µM -2% | [15]; at 11.0 µM -4% | [15]; at 33.0 µM -5% | [15]; at 100.0 µM 6% | [16]; at 1.2 µM -13% | [16]; at 3.7 µM -6% | [16]; [17] 4% | [16]; at 11.0 µM 16% | [16]; at 33.0 µM 38% | [16]; [18] 51% | [16]; at 50.0 µM 50.5% | [1]; at 1.2 µM 5% | [1]; at 3.7 µM 2% | [1]; [17] 4% | [1]; at 11.0 µM 1% | [1]; at 33.0 µM 2% | [1]; [18] 39% | [1]; at 50.0 µM 19.2% | [1]; at 100.0 µM 11% | [2]; at 1.2 µM 3% | [2]; at 3.7 µM 2% | [2]; at 11.0 µM 7% | [2]; at 33.0 µM 39% | [2]; at 100.0 µM 54% | [3]; [17] 15% | [4]; at 1.2 µM 9% | [4]; at 3.7 µM 11% | [4]; at 11.0 µM 11% | [4]; at 33.0 µM 4% | [4]; at 100.0 µM 17% | [5]; [17] 2% | [5]; [18] 20% | [5]; at 50.0 µM 5.8% | [6]; at 1.2 µM -1% | [6]; at 3.7 µM -4% | [6]; [17] 0% | [6]; at 11.0 µM -4% | [6]; at 33.0 µM -7% | [6]; [18] 16% | [6]; at 50.0 µM 35.4% | [6]; at 100.0 µM 16% | [7]; at 1.2 µM -1% | [7]; at 3.7 µM -2% | [7]; at 11.0 µM 7% | [7]; at 33.0 µM 39% | [8]; at 1.2 µM -7% | [8]; at 3.7 µM -5% | [8]; at 11.0 µM -2% | [8]; at 33.0 µM 19% | [9]; at 1.2 µM -6% | [9]; at 3.7 µM -8% | [9]; at 11.0 µM 25% | [9]; at 33.0 µM 67% | [10]; [17] 11% | [10]; at 50.0 µM 59.4% | [11]; at 1.2 µM -10% | [11]; at 3.7 µM 1% | [11]; at 11.0 µM 39%

Reference: PubChem BioAssay (NCI)
